Hits are enriched below; roughly 21% of the tested compounds scored in any of these assays.
Pf growth 48h: inhibits P. falciparum growth in the first generation, 48 h. P. falciparum luciferase growth in erythrocytes, 48 h. Potency, µM (doses to about 28.7 µM), usual class: inhibitors. actives 5.9% (n = 310,000). AID 504832
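Compounds are pin-transferred into medium, infected erythrocytes (2% hematocrit, 0.1% parasitemia final) are added, and plates sit one parasite generation at 37 C in 5% CO2. Detection reagent is then added and luminescence measured.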
Pf growth 96h: P. falciparum growth inhibition at 96 hour, primary screen for plastid delayed-death inhibitors | P. falciparum luciferase reporter growth, 96 h | Potency, µM (doses to about 28.7 µM), hits mostly inhibitors | actives 6.9% (n = 320,000) | AID 504834
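96 h incubation, 37 C, 5% CO2, of luciferase-reporter P. falciparum-infected RBCs (2% hematocrit, 0.05% parasitemia final) with test compounds; endpoint luminescence.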
Shiga inhibitor: blocks Shiga toxin action in Vero cells; Vero cells, Shiga toxin protein synthesis inhibition reporter; inhibition, % at 38.7 µM; actives 9.2% (n = 290,000); in the data active = inhibition mostly above about 28%, no sharp cut-off; inactive = mostly below about 43%
NS1 function inh: blocks influenza NS1 protein function; Potency, µM (top dose mostly 46.1 µM); actives 0.4% (n = 270,000); calls by dose curve; note: actives are rising curves; nearly all actives have a fitted effect of over 50% in size
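In this qHTS, NS1 from influenza A is expressed in budding yeast, where it slows growth. Cells are switched from glucose to 2% galactose medium (pH 6.0, -URA), treated with compound, and growth recovery is read at OD600.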
SARS PLP yeast: inhibitors of SARS-CoV papain-like protease in yeast; S. cerevisiae expressing SARS-CoV PLpro, growth rescue; Potency, µM (highest dose often 32.9 µM), actives largely listed as activators; actives 0.19% (n = 330,000); calls by dose curve; note: nearly all actives have a fitted effect of over 55% in size
Cycloheximide cs: counter-screen hit for Shiga toxin inhibitors, cycloheximide; AID 2314; actives 12% (n = 300,000); max response, %; cell reporter, cycloheximide protein synthesis inhibition counterscreen; in the data active = max response mostly above about 13%, no sharp cut-off; inactive = mostly below about 14%; note: read at 38.3 µM for the half of the compounds with a filed dose
Of the large screens only hits and unclear results are named; the others gave an inactive call. Unless noted, calls come from the whole dose curve; as a rule, active = well fitted inhibition curve with a large enough effect; inconclusive = small, poorly fitted or top-dose-only effect, or another doubt; inactive = no such curve, though single readings can be large or run the other way.

CC1CCN(C(=O)CN2c3cccc4cccc(c34)S2(=O)=O)CC1	none (no result: Shiga inhibitor, NS1 function inh, Cycloheximide cs)
CN(C)CCN1C(=O)CC[C@]2(C)C1=CC[C@@H]1[C@@H]2CC[C@]2(C)[C@H]1CC[C@]2(C)O	none (no result: Pf growth 48h, Pf growth 96h, Shiga inhibitor, SARS PLP yeast, Cycloheximide cs)
Cc1occc1C(=O)N(C)Cc1nc(-c2ccc(Cl)cc2)no1	none
CCCC(=O)Nc1ccc(NCc2ccc(C)s2)cc1	Pf growth 48h inconclusive, Pf growth 96h inconclusive, Cycloheximide cs active
Cc1cc2cc(C(=O)N3CCc4c([nH]c5ccccc45)C3c3ccccn3)ccc2o1 (stereo not given)	Pf growth 48h 10.4µM, Pf growth 96h 9.28µM
N#Cc1cccc(NC(=O)CSc2ccccc2)c1	Cycloheximide cs 9.1
COc1ccccc1N1CCN(C(=O)CSc2nc3ccccc3nc2N2CCC(C)CC2)CC1	Pf growth 48h inconclusive
O=C(CC1C(=O)NCCN1Cc1c(F)cccc1Cl)NCCCOc1cccnc1 (stereo not given)	Pf growth 96h 15µM
Cc1nc(NC(=O)c2ccc(F)cc2)nc2cc3c(cc12)OCO3	none
CCCn1c(N)c(NCCN2CCOCC2)c(=O)[nH]c1=O	Pf growth 48h inconclusive (no result: NS1 function inh)
CN(CC(=O)Nc1ccc(Cl)cc1)C(=O)c1cc(-c2cccs2)nn1-c1ccccc1	none (no result: Shiga inhibitor, NS1 function inh, SARS PLP yeast, Cycloheximide cs)
COc1cccc(C(=O)NCC(c2ccco2)N2CCc3ccccc3C2)c1 (stereo not given)	Pf growth 48h inconclusive (no result: Shiga inhibitor, NS1 function inh, Cycloheximide cs)
CC(OC(=O)C1CCCC1)C(=O)Nc1ncc(Cl)cc1Cl (stereo not given)	Pf growth 48h inconclusive (no result: Shiga inhibitor, NS1 function inh, Cycloheximide cs)
COc1ccccc1-c1ccc(/C=C2\C=CC(=O)O2)o1	Shiga inhibitor 92, Cycloheximide cs 45
O=C(NN=C1C2CC3CC(C2)CC1C3)c1cc(Cl)ccc1O	none
CC(C)c1ccc(S(=O)(=O)N2CCN(C(C)C(=O)N3CCCC3)CC2)cc1 (stereo not given)	Pf growth 48h inconclusive, Pf growth 96h 11.7µM (no result: Shiga inhibitor, NS1 function inh, Cycloheximide cs)
COc1ccc(Cc2c(N)nc(C)nc2N)cc1	none (no result: NS1 function inh)
CCOC(=O)c1cc(C)n(CCc2ccccc2)c1C	Pf growth 48h inconclusive, Cycloheximide cs 22
CC1CCN(S(=O)(=O)c2ccc(NC(=O)[C@@H]3CCCN3C(=O)c3cccs3)cc2)CC1	Pf growth 48h inconclusive, Pf growth 96h inconclusive (no result: Shiga inhibitor, NS1 function inh, Cycloheximide cs)
O=C(O)C1=C[C@@H](C2CCCCC2)C[C@@H](OCc2ccc(CO)cc2)O1	none
Cc1ccccc1CNS(=O)(=O)c1csc(C(N)=O)c1	Pf growth 96h 6.6µM
Cc1ccc(NC(=O)CCc2c(C)nn(-c3ccc(N4CCCCC4)nn3)c2C)cc1	Pf growth 96h inconclusive, Shiga inhibitor 86, Cycloheximide cs 53
COc1ccc(C(=O)Nc2cccc(C(=O)O)c2)cc1S(=O)(=O)N1CCCC1	none
Cc1ccc(S(=O)(=O)N2CCOC2CNC(=O)C(=O)NCCCN2CCOCC2)cc1 (stereo not given)	none
O=C(CSc1ccccc1)Nc1nnc(COc2ccc(Cl)cc2)s1	Shiga inhibitor 61, Cycloheximide cs 65
Cc1ccc(OS(=O)(=O)c2ccccc2)c(/C=N/N=C2\NC(=O)C(C)S2)c1 (stereo not given)	Pf growth 48h inconclusive, Pf growth 96h inconclusive, Cycloheximide cs 12
Cc1ccc(S(=O)(=O)NCC(=O)N(CC(=O)NCC2CCCO2)Cc2ccco2)cc1 (stereo not given)	Cycloheximide cs 10
O=C(CCSc1nc2ccccc2o1)N1CCOCC1	Shiga inhibitor 56, Cycloheximide cs 32
CCOC(=O)CNC(=O)CSc1cc(C)nc2ccc(OC)cc12	Shiga inhibitor 72, Cycloheximide cs 29
O=C(NCc1ccccc1)c1ccco1	Pf growth 96h inconclusive
Cc1cc(OC(C)C(=O)N(Cc2ccco2)C2CCS(=O)(=O)C2)cc(C)c1Cl (stereo not given)	none
O=C(NC1CCCCC1)C(c1ccccn1)N(C(=O)c1csnn1)c1ccccc1F (stereo not given)	none
Cc1ccc(N/N=C2\CC(=O)c3ccccc32)cc1Cl	Pf growth 48h 4.7µM, Pf growth 96h 2.9µM, Cycloheximide cs 13
CCCN1CCN(CCCNC(=O)c2ccc3nc(N4CCC(C)CC4)sc3c2)CC1	Pf growth 96h inconclusive, Shiga inhibitor 47, Cycloheximide cs 33
CCC(C)(O)c1[nH]c2ccc(C#N)cc2c1C (stereo not given)	none
Cc1cc(C)cc(N(CC(=O)NC2CCCC2)C(=O)CCC(=O)Nc2cc(C)ccn2)c1	Pf growth 48h inconclusive, Pf growth 96h inconclusive
CC(C)Oc1ccc(C(=O)Nc2ncn[nH]2)cc1	Pf growth 96h 10.4µM
CCc1nnc(NC(=O)C2Cc3ccccc3CN2S(=O)(=O)c2c(C)c(C)cc(C)c2C)s1 (stereo not given)	Pf growth 48h inconclusive (no result: Pf growth 96h)
CC1(O)c2ccccc2C(=O)N1CCc1ccccc1F (stereo not given)	Shiga inhibitor 66, Cycloheximide cs 43
O=C(NCc1ccc(Cl)c(Cl)c1)c1ccc2c(c1)OCO2	Pf growth 96h inconclusive
Cc1c(NC(=O)c2ccco2)cccc1-c1nc2cccnc2s1	Pf growth 48h inconclusive, Pf growth 96h inconclusive, Cycloheximide cs 16

Bioassay records from PubChem BioAssay.
